Results: the OligoGym collection

What follows are sequences tested against CD86 (assay: pooled miR-30 sensor sort-seq; sequence = guide strand). Details: shRNA.
Note: reference of the scale not given here.

Sequence | sensor-assay potency score (higher = more potent)
TAGCAAGCACTGACAGTTCAGA | -0.996
TAAGCTTGAATCTTCAGAGGAG | 0.681
TATTGCTCGTAACATCAGGGAA | -0.935
TATACTTGGAATGAACACTGTC | 1.09
TTGTGAAGTCTCAGGGTCCAAC | -1.21
TAGAATTAGACAGAAAACCATC | -0.951
ATTATCTTGAGATTTCTGCATA | -0.445
TCTTGGTCTGTTCACTCTCTTC | -1.55
TCATATTGCTCGTAACATCAGG | -0.912
TACTATTTCAGGTTGACTGAAG | -0.445
TTTATGTACACATTTTCTGTTA | -0.664
TAACCGTGTATAGATGAGCAGG | -0.921

What follows are sequences tested against CD8B in the same assay as above. Details: shRNA.

Sequence | sensor-assay potency score (higher = more potent)
AACACAGCTATCTTCTCCTGTT | -0.341
TTCTCCAGTGGATGTAATCTTA | -0.513
TTATTTGTACAACTAAGACATT | -1.21
TAATCTTAGTTGTTTCATGAAA | -1.22
TTTAGCCTCGCAGGACAGCATC | -1.65
TAACCGGCACACTCTCTTCTTG | -0.762
AAACACAGCTATCTTCTCCTGT | 0.733
TACATTTGGTTCCACAAGGGGG | -0.791
TTGGTTTGCACCTTTATGTATG | -1.15
TGTACAACTAAGACATTTGTAT | 0.113
TATCTTCTCCTGTTCCACCTCT | 0.0744
TTGAGGGTGGACTTCTTGGTGG | -0.918
TACTGAGGGAGATTTTAGCCTC | -0.613
TTGCATCCCGAAACACAGCTAT | -0.634
TATTTGTACAACTAAGACATTT | -1.4
TATGTATGCAGGGGTCTGCTGG | -1.19
AAGGAAATCAACCACACTCAGC | -1.28
TTTTTCCACATCGTGCTCGTTA | -0.473
TATTGCTGTAGTATCCATGCAG | 0.681

These sequences were tested against CDC23 in the same assay as above. Details: shRNA.

Sequence | sensor-assay potency score (higher = more potent)
TAAGAATCAAACATCATTCTGG | 0.585
TAAATGCACAACACTTTTGTGC | -0.535
TCTATCAACTGCAACTCTGTGT | 0.16
TATAGCTAACAATATAGCCATC | -1.75
TATATTTGATGTAACACTGGGC | 0.351
TATAATCCTATCTCCTTGCTTG | 0.291
TAGTTGATTGAGTTTCTCGTAA | -0.361
TTTGTGCACAAGTTGAAGCTTC | -0.382
TTGAGTGGAGAAACTCTGCGTG | 0.52
